# LGR2 inh: inhibitors of bursicon-induced LGR2 CRE-luciferase signal, primary screen, cell-based, HEK293, CRE-luciferase reporter, bursicon stimulation. bursicon-stimulated, 4 h. AID 720647, 2013. actives 0.35% (n = 380,000). inhibition, % at 9.99 µM. Drosophila bursicon receptor LGR2 (rickets);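 active means drop in luminescence signal, shown as inhibition above about 50% in the replicate tests, limit read from the data, passing the limit was not always enough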;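 further: agonist challenge used bursicon conditioned medium at about half maximal strength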
# TROY signal inh: inhibitors of TROY-driven NF-kB signaling, primary screen, Q293 LMP1-TROYcd cells, NF-kB luciferase, uHTS; Q293 LMP1-TROYcd NF-kB luciferase reporter, 4 h; inhibition, % at 10 µM; actives 0.98% (n = 360,000);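 active means compounds whose plate-normalised and pattern-corrected inhibition of the luciferase reporter signal at the single screening dose is 50% or more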
# TWEAK-Fn14 inh: inhibitors of TWEAK-Fn14 signaling, primary screen, luciferase reporter cells, uHTS | TWEAK-stimulated Fn14 reporter cells, luciferase luminescence, 8 h | inhibition, % at 10 µM | actives 2% (n = 360,000); in the data active means inhibition above about 50%
# PAX8 inh HTS: inhibitors of PAX8-driven TPO luciferase reporter, primary screen, RMG-I cells, single concentration. actives 1.2% (n = 360,000). inhibition, % at 12.6 µM. SteadyGlo, 24 h. AID 652154, 2013;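 active means mean replicate inhibition at least 60% with every replicate also reaching 60%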;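 further: luciferase light reporting Pax8 driven TPO promoter activity; plate controls were median of neutral control wells for no effect and mitoxantrone controls for full effect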
# EWS-Fli inh: EWS/Fli-driven NR0B1 reporter inhibitors, primary screen, A673 cells, NR0B1 luciferase, luminescence, MLPCN library. viability-normalised. inhibition, % at 12.6 µM. actives 0.67% (n = 350,000);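 active means mean inhibition of at least 50% after viability correction, with every replicate also passing that limit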;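 further: firefly luciferase signal divided by Alamar Blue viability fluorescence both relative to DMSO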
# An asterisk follows results filed as active; · = not tested or not shown. In the library only some 2.8% were active in any assay of this set; here they are far more common.
SMILES,LGR2 inh,TROY signal inh,TWEAK-Fn14 inh,PAX8 inh HTS,EWS-Fli inh
Cc1ccc(C(=O)Nc2ccc3c(c2)OCO3)cc1,·,23.9,52.8*,·,·
COc1ccc(C(=O)NCCn2cc(SCC(=O)Nc3cc(C)on3)c3ccccc32)cc1OC,·,5.0,6.0,0.3,·
CC=Cc1ccc2n(c1=O)C[C@@H]1[C@@H](CO)[C@H](C(=O)NC3CCCC3)N(C(=O)C3CCC3)[C@H]21 (mixture of isomers),-9.0,·,·,·,-1.8
O=C(C=Cc1ccccc1)CC(c1ccccc1)N1CCOCC1 (stereo not given),0.7,-6.9,92.2*,25.4,58.9*
CCOC(=O)c1cccc(N2C(=O)C3C(C2=O)C2C=CC3C23CC3)c1 (stereo not given),-13.3,·,88.5*,·,·
O=C(O)c1cccc2cccc(-c3c4ccc(=O)c(O)c-4oc4c(O)c(O)ccc34)c12,3.9,-3.0,81.6*,3.5,5.7
Nc1cccc(-c2nc3ccc(N)cc3s2)c1,·,13.0,77.6*,·,·
CCCCC(=O)/C=C/n1c(=S)oc2ccccc21,-64.3,41.8,95.6*,-50.7,17.3
Cc1c(/C=N/n2cnnc2)c2ccccc2n1CCOc1ccc(Cl)cc1,·,54.4*,48.4,25.5,·
CCOc1cc(/C=C(\C#N)C(=O)Nc2cccc(C(=O)O)c2)cc(Br)c1OC(=O)c1ccc(OC)cc1,-6.0,62.4*,9.7,-21.9,·
Nc1cc2c(cc1[N+](=O)[O-])-c1ccccc1C2=NO,-0.4,43.0,72.5*,-42.0,-63.2
CO[C@H]1CC[C@@H]2CCOc3c(C#N)cccc3C(=O)N(C)[C@@H](C)C(=O)N(C)C[C@H]1O2,-7.5,·,·,8.0,10.4
C[C@]1(C(=O)NC2CC2)c2ccccc2C(=O)N(Cc2cc(C(F)(F)F)cc(C(F)(F)F)c2)[C@H]1c1ccc(CO)cc1,·,·,·,-29.5,-0.9
COc1ccc(S(=O)(=O)Nc2ccc3c(c2)C(=O)N([C@@H](C)CO)C[C@H](C)[C@H](CN(C)S(=O)(=O)c2ccc(Cl)cc2)OCCCC[C@@H](C)O3)cc1,4.6,·,·,43.7,2.2
CCOC(=O)c1c(-c2ccc(OC)cc2)csc1NC(=O)CCN1CCOCC1,-5.5,3.1,20.0,16.8,8.5
O=C(COc1ccccc1)N1CCc2ccccc21,-53.3,-58.5,-21.5,-90.6,-54.3
C[C@H]1CCCCO[C@@H](CN(C)Cc2ccc(C(F)(F)F)cc2)[C@@H](C)CN([C@@H](C)CO)C(=O)c2cc(NS(=O)(=O)c3ccc(F)cc3)ccc2O1,13.9,·,·,95.6*,16.8
O=C(CCl)N(Cc1ccccc1)c1ccccc1,14.6,-27.4,24.0,108.3*,73.3*
COc1ccc(NC(=O)N(C)C[C@@H]2OCCCC[C@H](C)Oc3ccc(NC(=O)c4ccncc4)cc3C(=O)N([C@H](C)CO)C[C@H]2C)cc1,-14.1,·,·,7.4,6.8
Cc1cc(C(=O)Nc2cccc3c2O[C@H](CN(C)Cc2ccc(Oc4ccccc4)cc2)[C@@H](C)CN([C@@H](C)CO)C3=O)n(C)n1,0.0,·,·,67.6*,-18.8
C[C@@H]1CN([C@H](C)CO)C(=O)c2cc(NC(=O)CCC(F)(F)F)ccc2O[C@@H](C)CCCCO[C@@H]1CN(C)C(=O)NC1CCCCC1,7.3,·,·,1.7,3.1
CCCC(=O)NC(c1ccccc1Cl)c1ccc2cccnc2c1O (stereo not given),24.4,1.9,4.0,86.1*,23.4
CCOC(=O)N(C)C[C@@H]1OCc2ccccc2-c2ccccc2C(=O)N([C@H](C)CO)C[C@H]1C,5.9,·,·,·,-7.0
COc1ccc(C(=O)Nc2c(-c3ccccc3)nc3ccccn23)c(OC)c1,-4.4,12.3,56.0*,6.4,2.1
C[C@@H]1CCCCO[C@@H](CN(C)Cc2ccc(Cl)c(Cl)c2)[C@H](C)CN([C@@H](C)CO)C(=O)c2cc(NC(=O)Nc3ccc(C(F)(F)F)cc3)ccc2O1,17.7,·,·,91.0*,-8.1
NS(=O)(=O)c1ccc(CNC(=O)/C=C/c2ccc(S(=O)(=O)N3CCOCC3)cc2)cc1,1.4,-6.1,-9.6,9.2,-1.7
CCCCNc1c(-c2ccc(OC)c(Sc3ccc(OC)cc3)c2)nc2ccccn12,-15.1,6.8,57.2*,·,·
COc1ccc(NC(=O)N(C)C[C@H]2OCCCC[C@H](C)Oc3ccc(NC(=O)Cc4ccccc4)cc3C(=O)N([C@H](C)CO)C[C@H]2C)cc1,-3.7,·,·,·,3.9
Cc1ccc(-n2c(C)c([N+](=O)[O-])c3ccc(O)c(CN(C)C)c32)cc1,·,50.7*,75.0*,-10.0,·
CC(C)NC(=O)N1[C@H](CO)[C@H](c2ccccc2-c2ccc(F)cc2)[C@@H]1C#N,17.9,·,·,·,12.8

# Bioassay records: PubChem, several laboratories
